A short description of assay [1]: NCI Yeast Anticancer Drug Screen. Data for the rad50 strain (AID 155).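 Note: 0% = growth of vehicle-only cultures of the same strain.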 Conditions: S. cerevisiae rad50 strain growth inhibition; at 50.0 µM; stronger effect = higher value. An outline of the steps:
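Compounds were tested on a yeast strain with an engineered DNA damage repair alteration; the reported value is growth inhibition normalised to vehicle treatment.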

Assay [2] can be described thus: NCI Yeast Anticancer Drug Screen. Data for the mec2-1 strain (AID 157). The note with it: S. cerevisiae mec2-1 strain, at 50.0 µM, stronger effect = higher value. An outline of the steps: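 Yeast mec2-1 mutant treated with compound. Readout: growth inhibition vs vehicle controls.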
The nature of assay [3]: NCI Yeast Anticancer Drug Screen. Data for the sgs1 mgt1 strain (AID 161).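 Note: 0% = growth of cultures given vehicle only.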 Conditions: S. cerevisiae sgs1 mgt1 strain, at 50.0 µM, stronger effect = higher value. Summed up: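 Inhibition of yeast growth, normalised to vehicle-treated controls, is reported for a strain bearing genetic alterations in DNA damage repair.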
The nature of assay [4]: NCI Yeast Anticancer Drug Screen. Data for the cln2 rad14 strain (AID 165).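 Note: 0% = growth equal to vehicle treated cultures.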 The note with it: S. cerevisiae cln2 rad14 strain, at 50.0 µM, stronger effect = higher value. An outline of the steps: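 cln2 rad14 yeast strain; compound exposure; growth inhibition read vs vehicle controls.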
Assay [5] in a line: NCI Yeast Anticancer Drug Screen. Data for the bub3 strain (AID 167). Conditions: S. cerevisiae bub3 mutant strain, at 50.0 µM, stronger effect = higher value. Summed up: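 Growth of a checkpoint-deficient yeast mutant is measured after compound exposure. Values represent inhibition relative to vehicle.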
The nature of assay [6]: NCI Yeast Anticancer Drug Screen. Data for the mlh1 rad18 strain (AID 175). The note with it: S. cerevisiae mlh1 rad18 strain growth inhibition; at 50.0 µM; stronger effect = higher value. Summed up:
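Yeast w/ defined DNA-repair lesions; compound exposure; growth vs vehicle controls → % inhibition.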

Several values for one entry are separate records, joined by “and”; a condition that tells them apart may be missing. Equal values may be shown once. About 79,000 compounds went through this panel and 15% of them were active in at least one assay; those are over-represented in the sample as a whole. Values without a mark were called inactive. Activity calls are given as the source filed them. Cut-off read from the data, not from the text of the source: active = growth inhibition above about 70%; inactive = the rest.

Results on 20 molecules are retold here after PubChem BioAssay (NCI).

Regarding `CCC1(CC(C)O)C(=O)NC(=O)NC1=O` (stereo not given), the growth inhibition is 6.9% in assay [1]; -2.45% in assay [2]; -20% in assay [3]; -37.7% in assay [4]; -0.65% in assay [5]; -23.1% in assay [6].
On to `[Se]=[Nb]=[Se]`, for which the growth inhibition in assay [1] was -5.8%; in assay [2] it was -6.55%; in assay [3], -18.3%; in assay [4] it was -5.1%; in assay [5] it was -27.1%; in assay [6], -28.5%.
As to `CC(=O)OC1(C)CC(C)C(=O)C(C(O)CC2CC(=O)NC(=O)C2)C1` (stereo not given), the growth inhibition in assay [1] was 92.8% (active); in assay [2], 94.3% (active); in assay [3], 93.7% (active); in assay [4], 92.2% (active); in assay [5], 93.3% (active); in assay [6] it was 92.3% (active).
On to `C[CH2][Sn](=[O])[c]1ccccc1`, for which the growth inhibition in assay [1] was -21.9%; in assay [2] it was -17.6%; in assay [3], 3.3%; in assay [4], 10.3%; in assay [5], -0.9%; in assay [6], -23.4%.
As for `CC(=O)C1C(c2ccccc2)C2(C)OC(=O)C(C#N)C12C` (stereo not given), the growth inhibition in assay [1] was -17.6%; in assay [2], 18.9%; in assay [3] it was 9%; in assay [4] it was 32.3%; in assay [5], 21.8%; in assay [6] it was 33.2%.
`c1cc[c]([Sn]2([c]3ccccc3)[O]CCNCC[O]2)cc1`: the growth inhibition in assay [1] is -13.1%; in assay [2], -14.4%; in assay [3] it was 10.4%; in assay [4], -14.9%; in assay [5], -48.7%; in assay [6] it was -74.4%.
For the molecule `Cc1cc(O)ccc1[N+](=O)[O-]`, the growth inhibition in assay [1] is 1.15%; in assay [2], -1.2%; in assay [3] it was 11.8%; in assay [4], 9.6%; in assay [5], 2.9%; in assay [6], 2.95%.
Take `COc1ccc([Se]c2ccc(OC)cc2)cc1`: the growth inhibition in assay [1] is 0%; in assay [2], -15.5%; in assay [3], -7.15%; in assay [4], -13.6%; in assay [5], 21.4%; in assay [6], -4.55%.
`CC1(CCl)COP(=O)(NN)OC1` (stereo not given): the growth inhibition in assay [1] was 3.95%; in assay [2], -3.15%; in assay [3], -3.85%; in assay [4], -28.7%; in assay [5] it was 12%; in assay [6], 5.35%.
Turning to `O=[P+](O)c1cc2ccccc2c2ccccc12`, the growth inhibition was -33% in assay [1]; 17.2% in assay [2]; -4.75% in assay [3]; -46.2% in assay [4]; -10.9% in assay [5]; 1.35% in assay [6].
For `CCC1(CC)C(=O)C=CNC1=O`, the growth inhibition in assay [1] is 17.6%; in assay [2], -20.6%; in assay [3], 11.7%; in assay [4] it was 1.1%; in assay [5] it was -8.15%; in assay [6], 8.15%.
As to `CCC(C(=O)NC1CN2CCC1CC2)c1ccccc1` (stereo not given), the growth inhibition in assay [1] was -6.25%; in assay [2], -23.3%; in assay [3], -27.4%; in assay [4], -3.15%; in assay [5], -2.6%; in assay [6] it was -13.2%.
On to `CN(N=O)c1ccc([N+](=O)[O-])cc1`, for which the growth inhibition was 26.2% in assay [1]; 26.4% in assay [2]; 15.8% in assay [3]; 18.2% in assay [4]; 24.4% in assay [5]; 28.1% in assay [6].
Regarding `CCCCN=C=S`, the growth inhibition is 45.7% in assay [1]; -11.7% in assay [2]; 21.8% in assay [3]; 5.15% in assay [4]; -3.8% in assay [5]; 19% in assay [6].
Regarding `C=C(C)C1C2CC3(C)C4(CO4)C4OC4C3(O)C1C(=O)O2` (stereo not given), the growth inhibition is 13.3% in assay [1]; -16.4% in assay [2]; 14.8% in assay [3]; 4.2% in assay [4]; 5.35% in assay [5]; -47.2% in assay [6].
For `CCCN1CCC2(CC1)COCc1ccccc12`, the growth inhibition in assay [1] was 30.8%; in assay [2], 26.9%; in assay [3], 28.4%; in assay [4] it was 12.6%; in assay [5], 15.1%; in assay [6], 34.8%.
Take `O=C(CC(=O)C(F)(F)F)c1cccs1.[Fe]`: the growth inhibition is 22.1% and 27.1% in assay [1]; 34.8% and 30.1% in assay [2]; 33.2% and 28.4% in assay [3]; 11.2% and 10.8% in assay [4]; 20.9% and 21.2% in assay [5]; 48.2% and 42.5% in assay [6].
As to `CC1C(c2ccccc2)OCCN1C` (stereo not given), the growth inhibition in assay [1] is -26.4%; in assay [2], -12.9%; in assay [3] it was -23.7%; in assay [4], -7.5%; in assay [5], -16.4%; in assay [6] it was -32.2%.
`CCN(CC)CCc1ccccn1`: the growth inhibition in assay [1] is -13.4%; in assay [2] it was -15.5%; in assay [3], -7%; in assay [4] it was -8.8%; in assay [5] it was -14.4%; in assay [6], 5.5%.
`CC1NCCc2c1[nH]c1cc(O)ccc21` (stereo not given): the growth inhibition was 4.55% in assay [1]; -10.9% in assay [2]; 5.5% in assay [3]; -9.2% in assay [4]; -21.5% in assay [5]; 3.1% in assay [6].
